{"source": "PubChem BioAssay (NCI)", "note": "About 83,000 compounds went through this panel and 20% of them were active in at least one assay; those are over-represented in the sample as a whole.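 Single-dose data. Exposure time 48 hours. Values below 10 considered active.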 Activity calls are given as the source filed them."}
{"test_system": "A549/ATCC NSCLC", "assay": "NCI-60 one-dose screen, 48 h (100 = growth as untreated, 0 = no growth, -100 = all killed)", "details": "10 µM unless noted", "experimental": "Growth inhibition of the A549/ATCC human Non-Small Cell Lung tumor cell line is measured as a screen for anti-cancer activity. Cells are grown in 96 well plates and exposed to the test compound for 48 hours. Compounds are tested at a single concentration, which is 10^-5 M for most compounds. The reported endpoint is percent growth (GI% or GIPRCNT), where numbers from 0 - 100% represent growth inhibition, and numbers from -100% - 0 represent cell death. For example, a value of 40 represents 60% growth inhibition. A value of 0 means no net growth occurred over the course of the experiment. A value of -40 indicates 40% of cells at the beginning of the experiment died by the end of the experiment. A value of -100 means all cells are dead at the end of the experiment.\nNCI-60 Human Tumor Cell Lines Screen was performed using the standard one-dose NCI protocol, which is described in more detail at https://dtp.cancer.gov/discovery_development/nci-60/default.htm.\nCompounds with GIPRCNT values below 10 were considered active. Activity score was based on GIPRCNT using the following formula: […]\nScore is 0 for GIPRCNT values of 100 or above, 50 for GIPRCNT values of 0, and 100 for GIPRCNT values of -100."}
{"smiles": "Oc1ccccc1OB(Oc1ccccc1O)N(CCCl)CCCl", "growth": "67% (inactive)"}
{"smiles": "COc1cc(NCCCCCN=C(N)N)c2ncccc2c1", "growth": "90.7% (inactive)"}
{"smiles": "Cc1cc(N(CCCl)CCCl)ccc1C=Nc1ccc2ccccc2c1", "growth": "69.8% (inactive)"}
{"smiles": "N#C[Se]CCCNS(=O)(=O)C1CC2C=CC1C2", "note": "(stereo not given)", "growth": "-34.1% (active)"}
{"smiles": "CC(=O)N(C)C1=Nc2ccc(Cl)cc2C(c2ccccc2)=[N+]([O-])C1", "growth": "106% (inactive)"}
{"smiles": "CCCC(C)(C)c1ccc2c(c1)OC(C)(C)[C@@H]1CC=C(C)C[C@@H]21", "growth": "88.2% (inactive)"}
{"smiles": "COc1ccc(C(=O)c2ccc([As]=O)cc2)cc1", "note": "(stereo not given)", "growth": "-71.8% (active)"}
{"smiles": "CC(C)(C)NCC(O)c1ccccc1Cl", "note": "(stereo not given)", "growth": "11.5% (inactive)"}
{"smiles": "CCC(CO)NC1CCCCC1", "note": "(stereo not given)", "growth": "93.8% (inactive)"}
{"smiles": "C=CCN1C(=O)C(CC)(CCC(C)C)C(=O)NC1=S", "note": "(stereo not given)", "growth": "98.7% (inactive)"}
{"smiles": "C[C@]12CC[C@H](OC3OC(O)C(O)C(O)C3O)C=C1CCC1C2CC[C@]2(C)[C@@H](c3ccc(=O)oc3)CC[C@]12O", "note": "(stereo not given in full)", "growth": "102% (inactive)"}
{"smiles": "C1CN1c1nc(N2CC2)nc(N2CC2)n1", "growth": "59.8% (inactive)"}
{"smiles": "CC(=O)C1C(=O)N(C)C(=O)N(C)C1=O", "growth": "96.1% (inactive)"}
{"smiles": "CC1(C)N=C(N)N=C(N)N1c1ccc(CNC(=O)Nc2ccc(S(=O)(=O)F)c(Cl)c2)c(Cl)c1", "growth": "10% (inactive)"}
{"smiles": "CC1([N+](=O)[O-])COP(=O)(Nc2ccc(F)cc2)OC1", "note": "(stereo not given)", "growth": "98.5% (inactive)"}
{"smiles": "COc1cc(C2(C#N)CCN(C)CC2)cc(OC)c1OC", "growth": "88.8% (inactive)"}
{"smiles": "CC(=O)N1N=C(c2ccccc2)CC1c1sc(N(CCCl)CCCl)nc1Cl", "note": "(stereo not given)", "growth": "86.3% (inactive)"}
{"smiles": "O=C(C(=O)N1CCCC1)c1cn(CCCCCn2cc(C(=O)C(=O)N3CCCC3)c3ccccc32)c2ccccc12", "growth": "85.2% (inactive)"}
{"smiles": "O=[N+]([O-])c1ccc(F)c([N+](=O)[O-])c1F", "growth": "96% (inactive)"}
{"smiles": "CCOC(=O)/C=C(\\C)Nc1ccc(N/C(C)=C/C(=O)OCC)c2c1Oc1ccccc1O2", "growth": "106% (inactive)"}
{"smiles": "Oc1c(Br)cc(Br)cc1Br.[Cu+2]", "growth": "98% (inactive)"}
{"smiles": "Nc1c(Br)cc([N+](=O)[O-])cc1[N+](=O)[O-]", "growth": "92.3% (inactive)"}
{"smiles": "[Cl][Hg][n]1cnc2c(Cl)c(Cl)c(Cl)cc21", "growth": "86.7% (inactive)"}
{"smiles": "COC(=O)C(=[N+]=[N-])C(=O)OC", "growth": "99.3% (inactive)"}
{"smiles": "O=[N+]([O-])c1ccccc1N1CCNCC1", "growth": "95% (inactive)"}
{"smiles": "CCC(C)[C@H]1O[C@]2(C=C[C@@H]1C)C[C@@H]1C[C@@H](C/C=C(\\C)[C@@H](OC3C[C@H](OC)C(O[C@H]4C[C@H](OC)[C@@H](O)[C@H](C)O4)[C@H](C)O3)[C@@H](C)/C=C/C=C3\\CO[C@@H]4[C@H](O)C(C)=C[C@@H](C(=O)O1)[C@]34O)O2", "note": "(stereo not given in full)", "growth": "6.21% (active)"}
{"smiles": "CN(C)P1(N(C)C)=NP(N(C)C)(N(C)C)=NP(N(C)C)(N(C)C)=N1", "growth": "99.3% (inactive)"}
{"smiles": "COc1ccc(C(c2ccc(OC)cc2)C(Cl)(Cl)Cl)cc1", "growth": "94.6% (inactive)"}
{"smiles": "O=C(O)c1nn(Cc2ccc(Cl)cc2)c2ccccc12", "growth": "102% (inactive)"}
{"smiles": "C[C@@H]1CC[C@@H]2[C@@H]1[C@H](OC(=O)/C=C/C1CCCCC1)[C@]1(C3CCCCC3)C[C@@H](OC(=O)CO)[C@@]2(C)O1", "growth": "60.6% (inactive)"}
{"smiles": "CC[C@]12C=CCN3CC[C@@]4(c5ccc(OC)cc5N(C)[C@H]4[C@@](O)(C(=O)OC)[C@@H]1OC(=O)CCCN1CCN(CCCC(=O)O[C@@H]4[C@]5(CC)C=CCN6CC[C@@]7(c8ccc(OC)cc8N(C)[C@H]7[C@@]4(O)C(=O)OC)[C@@H]65)CC1)[C@@H]32", "growth": "-81.4% (active)"}
{"smiles": "CCCCCCCCCCOc1ccc(C(=O)Oc2ccc(CSP3(=O)OCC4OC(n5ccc(=O)[nH]c5=O)C(F)C4OP(=O)(O)OCC4OC(n5cnc6c(N)ncnc65)C(F)C4O3)cc2)cc1", "note": "(stereo not given)", "growth": "85.9% (inactive)"}
{"smiles": "CC(=O)O[C@H]1CCC2C3CCC4=C/C(=N/O)CCC4(C)C3CCC21C", "note": "(stereo not given in full)", "growth": "99.7% (inactive)"}
{"smiles": "CC(=O)Nc1ccc(Cc2ccc(NC(C)=O)cc2)cc1", "growth": "95% (inactive)"}
{"smiles": "O=C(NCCNC(=O)c1ccc([As](O)O)cc1)c1ccc([As](O)O)cc1", "growth": "109% (inactive)"}
{"smiles": "CC(/C=N/N=C(N)N)=N/N=C(N)N", "growth": "106% (inactive)"}
{"smiles": "Nc1c(Br)cc2c3c(cccc13)-c1ccccc1-2", "growth": "77.2% (inactive)"}
{"smiles": "CCCCn1cc(C(=O)/C(C#N)=C/c2cc3ccccc3nc2Cl)c2cc(OC)ccc21", "growth": "102% (inactive)"}
{"smiles": "c1ccc(-c2ccc3ccccc3[o+]2)cc1", "growth": "90.8% (inactive)"}
{"smiles": "CC1(C)N=C(N)N=C(N)N1c1ccc(OCCCCOc2ccc(S(=O)(=O)F)cc2)c(Cl)c1", "growth": "11.2% (inactive)"}
